“And” between values parts separate entries of the source, which are not always exact repeats. Equal entries are not always repeated. Inconclusive results are not listed. The source made the active and inactive calls. How the calls were made is not given here.

A short description of the first assay: dose response, DH231 delta cqsS, luminescence, dry powder (AID 651808). As to conditions: V. cholerae DH231 delta cqsS, luxCDABE luminescence, 6 h; at 80 µM; test 2; stronger effect = higher value.
As to `O=C(Cc1ccccc1OC(F)(F)F)NC1CCCC1`, the max activity (light induction) was -14.6% (inactive).

On to `O=C(Cc1cccc(OC(F)(F)F)c1)NC1CCCC1`, for which the max activity (light induction) was -5.92% (inactive).

Regarding `O=C(Cc1ccccc1F)NC1CCCC1`, the max activity (light induction) was 0.357% (inactive).

`CCCn1nnnc1NCc1ccccc1Cl`: the max activity (light induction) was -58.8% (inactive).

Regarding `CC(C)NC(=O)Cc1ccc(-c2ccccc2)cc1`, the max activity (light induction) is -26.8% (inactive).

As for `O=C(Cc1ccc(-c2ccccc2)cc1)NC1CCOCC1`, the max activity (light induction) was -9.06% (inactive).

As to `CS(=O)(=O)c1ccc(CC(=O)NC2CCCC2)cc1`, the max activity (light induction) was -47.4% (inactive).

As to `CC(C)c1ccc(CNc2nnnn2C)cc1`, the max activity (light induction) was -24.7% (inactive).

Consider `Cn1nnnc1NCc1ccc(N2CCCC2)cc1`, for which the max activity (light induction) is -32.9% (inactive).

In the case of `COc1ccc(CC(=O)NC2CCCC2)cc1`, the max activity (light induction) is -4.11% (inactive).

For the molecule `CCCn1nnnc1NCc1ccc(N2CCCC2)cc1`, the max activity (light induction) was -55.4% (inactive).

`CCC(CC)NC(=O)Cc1ccc(-c2ccccc2)cc1`: the max activity (light induction) is -17.5% (inactive).

`CCCn1nnnc1NCc1ccc(C(C)C)cc1`: the max activity (light induction) is -51.3% (inactive).

As for `CCn1nnnc1NCc1ccc(C(C)C)cc1`, the max activity (light induction) was -41.8% (inactive) and -46.4% (inactive).

On to `O=C(Cc1ccc(-c2ccccc2)cc1)NC1CCCCC1`, for which the max activity (light induction) is -14.6% (inactive).

Regarding `O=C(Cc1ccc(-c2ccccc2)cc1)NC1CCC1`, the max activity (light induction) was -12.2% (inactive).

As to `O=C(NCc1ccc(-c2ccccc2)cc1)C1CCCC1`, the max activity (light induction) was -17% (inactive).

With `CCn1nnnc1NCc1ccc(N2CCCC2)cc1`, the max activity (light induction) was -52.6% (inactive).

As for `O=C(Cc1ccccc1Cl)NC1CCCC1`, the max activity (light induction) is -18.1% (inactive).

Turning to `O=C(Cc1ccc(-c2ccccc2)cc1)NC1CCCC1`, the max activity (light induction) was -13.9% (inactive) and -5.11% (inactive).

For `CCC(C)NC(=O)Cc1ccc(-c2ccccc2)cc1` (centres undefined), the max activity (light induction) is -31.1% (inactive).

In the case of `O=C(Cc1ccccc1C(F)(F)F)NC1CCCC1`, the max activity (light induction) is -7.17% (inactive).

As for `O=C(Cc1cccc(F)c1)NC1CCCC1`, the max activity (light induction) is -4.2% (inactive).

Still in this assay, the particulars now being: V. cholerae DH231 delta cqsS, luxCDABE luminescence, 6 h; measured here: test 1 replicate run; at 80 µM; test 1; stronger effect = higher value.
As to `CCn1nnc(NCc2ccc(C)cc2)n1`, the max activity (light induction) is -23%.

For the molecule `Cn1nnnc1NCc1ccc(N2CCCC2)cc1`, the max activity (light induction) was -32.2%.

Take `CCCn1nnnc1NCc1ccc(N2CCCC2)cc1`: the max activity (light induction) is -46.1%.

`CCCn1nnnc1NCc1ccc(C(C)C)cc1`: the max activity (light induction) is -24.4%.

In the case of `CCn1nnnc1NCc1ccc(C(C)C)cc1`, the max activity (light induction) is -24.1% and -23.5%.

`CCn1nnnc1NCc1ccc(N2CCCC2)cc1`: the max activity (light induction) is -42.4%.

These data come from PubChem BioAssay AID651808 (Broad Institute, 2012).
